Data taken from PubChem BioAssay AID1240 (Sanford-Burnham Center for Chemical Genomics, 2008).
Out of some 50,000 compounds screened, about 800 (1.6%) showed an effect of 50% or more. Shown is part of a subset that was picked to be rich in strong results.

Biological target: Bcl-2-like protein 10 (Homo sapiens) (UniProt Q9HD36)
Assay: TR3 peptide-Bcl-B binding displacers, biochemical primary FP assay, phenotype converters (AID 1240);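 further: 0% = Bcl-B with tracer peptide and DMSO and 100% = tracer peptide lacking Bcl-B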
Conditions: GST-Bcl-B / FITC-TR3 peptide fluorescence polarization; stronger effect = higher value; compound at 3.75 mg/L

Chain of Bcl-2-like protein 10 (Homo sapiens) (Q9HD36 whole entry, looked up): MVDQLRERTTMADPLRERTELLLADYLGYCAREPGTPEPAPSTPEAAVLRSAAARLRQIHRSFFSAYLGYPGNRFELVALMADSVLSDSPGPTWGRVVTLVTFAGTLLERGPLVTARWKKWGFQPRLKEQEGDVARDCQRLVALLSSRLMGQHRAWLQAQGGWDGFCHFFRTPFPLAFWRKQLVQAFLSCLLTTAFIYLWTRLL

SMILES | displacement
NC1=NC(=O)/C(=C\c2ccccc2Cl)S1 | 13.2%
COc1cc(OC)cc(-c2nc3ccc(C)cc3c(=O)o2)c1 | -17.8%
N/C(=N\OC(=O)c1cccc(F)c1)c1ccccc1 | -7.1%
O=C(N/N=C/c1ccc(Cl)c(Cl)c1)C1CC(=O)N(c2ccccc2)C1 (configuration not stated) | -9.3%
CC1=NN(C(=O)c2cccnc2)C(O)(c2ccccc2)C1 (configuration not stated) | -6.3%
COc1ccc(C2C(C(=O)OC(C)C)=C(C)N=c3s/c(=C\c4cc(OC)ccc4OC)c(=O)n32)cc1 (configuration not stated) | 6.4%
COc1ccccc1OCCOc1ccc(/C=C2/SC(=S)N(C)C2=O)cc1 | 3.9%
CCOC(=O)C1=C(O)/C(=C/c2cccc([N+](=O)[O-])c2)N=C1C | 129%
Cc1cc2c(nc3s/c(=C/c4ccccc4)c(=O)n32)c(Br)c1C | -4.6%
COc1ccc(/C=C2\N=C(c3ccccc3I)OC2=O)cc1 | -2.3%
Cc1ccsc1/C=C1\SC(N2CCN(C)CC2)=NC1=O | 3%
O=C(Oc1ccc(/C=N/NS(=O)(=O)c2ccc(Cl)cc2)cc1)c1ccco1 | 6.4%
Cc1ccc(C)c(NC(=O)/C=C/c2ccc(C)o2)c1 | 10.2%
CC(=O)NCCN=Cc1c(O)[nH]c2ccccc12 | 14%
CCOc1ccc(Nc2ccc3noc4c3c2C(=O)c2ccccc2-4)cc1 | -2%
Cc1[nH]n(-c2ccc([N+](=O)[O-])cc2)c(=O)c1C=NC1CCCCC1 | -1.9%
Cc1ccc(-c2nc(N/N=C/c3ccccc3)c3ccccc3n2)cc1 | 6.7%
CS(=O)(=O)N(CC(=O)NCc1ccncc1)c1ccc(Oc2ccccc2)cc1 | 10.2%
CC1CCc2c(sc(NC(=O)/C=C/c3ccc4c(c3)OCO4)c2C(N)=O)C1 (configuration not stated) | 144%
C=CCC(C)(CC=C)NC(=O)c1ccccc1[N+](=O)[O-] | -6.9%
CCc1ccc(/C=C2/C(=O)NC(=O)N2C(C)=O)cc1 | 13.8%
O=c1c2ccccc2nc(/C=C\c2ccccc2O)n1-c1cccc2ccccc12 | -6.6%

SMILES | displacement
COc1ccccc1C(=O)Nc1ccc2oc(-c3ccncc3)nc2c1 | 135%
COc1ccc(N2C(=O)NC(=O)/C(=C/c3ccc(Sc4ccc(C)cc4)o3)C2=O)cc1 | 125%
COc1cc(C)nc(Nc2nc(C)c3cc(C)ccc3n2)n1 | 107%
COc1cc(/C=C(\C#N)c2nc(-c3ccc(-c4ccccc4)cc3)cs2)ccc1O | 112%
CSC(=O)NC1(Cc2ccc(O)cc2)CCCCC1 | -4.1%
O=C(CN1C(=O)c2ccc([N+](=O)[O-])cc2C1=O)N1CCCCC1 | -9.1%
CNc1ccc([N+](=O)[O-])cc1N/C=C1\CCc2ccccc2C1=O | 126%
O=C1NC(=O)N(c2ccccc2)C(=O)/C1=C\c1ccc(-c2ccc(F)cc2)o1 | 137%
CCn1cc(/C=C2/C(=O)NN(c3ccccc3)C2=O)c2ccccc21 | 13.1%
Cc1cccc(N2C(=O)c3cccc4c(N5CCOCC5)ccc(c34)C2=O)c1 | 154%
CCOc1ccccc1C(=O)Nc1ccc(N2CCOCC2)cc1 | 3.2%
COc1ccc(/C=N/NC(=O)c2ccoc2C)c(OC)c1OC | -4.5%
COc1ccccc1NC(=O)c1cc(-c2cccs2)nc2ccccc12 | -3.7%
Cc1ccc(S(=O)(=O)N/N=C/c2ccc(-c3ccc([N+](=O)[O-])cc3Cl)o2)cc1 | -9.8%
CCOC(=O)C1=C(O)/C(=C/c2ccc(O)cc2)SC1=Nc1ccc([N+](=O)[O-])cc1 | -9.8%
COc1ccc(C2CC(c3ccc(F)cc3)=NN2c2ccccc2F)cc1OC (configuration not stated) | -4.3%
COC(=O)Cn1cc(/C=C2\C(=O)NC(=O)N(c3cc(C)cc(C)c3)C2=O)c2ccccc21 | -4.6%
CS(=O)(=O)N(CC(=O)Nc1cccc(Br)c1)c1ccc(Oc2ccccc2)cc1 | 1.9%
O=C1c2cccc3cccc(c23)C(=O)N1/N=C/c1ccco1 | 25.1%
CC(=O)c1ccc(NC(=O)c2ccc3c(c2)C(=O)N(c2ccc(C)c(C)c2)C3=O)cc1 | 8.9%
O=S(=O)(Nc1nc2ccccc2nc1Nc1ccccc1)c1ccccc1 | 16.9%
COc1ccc(-n2c(O)c(/C=C3\C=CC=N3)c(=O)[nH]c2=O)cc1 | 85.4%

SMILES | displacement
COC(=O)c1ccc(-n2c(C)cc(C=C3C(=O)NC(=S)NC3=O)c2C)cc1 | 24.8%
Cc1c(-c2ccc(Cl)cc2)nc2ccccc2c1C(=O)Nc1ccc(F)cc1F | -9.1%
COC(=O)C(C)N(C(=O)c1ccc(C(=O)c2ccccc2)cc1)c1c(C)cccc1C (configuration not stated) | 10.7%
Cc1ccc(/C=C(\C#N)c2nc(-c3ccc(C)c(C)c3)cs2)o1 | -25.1%
CCOC(=O)c1ccc(-c2ccc(/C=C3/SC(=S)N(CC(=O)O)C3=O)o2)cc1 | -83.7%
COc1ccc(C2C(C(C)=O)=C(Nc3ccc(Br)cc3)CC(C)(O)C2C(C)=O)cc1 (configuration not stated) | 90.9%
CCCC1=NN2C(=N)/C(=C/c3ccc(-c4ccc(C(=O)OCC)cc4)o3)C(=O)N=C2S1 | 164%
O=C1C(Cl)=C(Nc2ccccc2)C(=O)N1c1ccc(Br)cc1 | 6.4%
CC(=O)NC1=NC(=O)/C(=C\c2ccc(-c3ccc(Cl)c(C(=O)O)c3)o2)S1 | -115%
Cc1ccc2c(c1)c(-c1ccccc1)c(-c1ccccc1)n2CC(O)CN1C(=O)CSC1=O (configuration not stated) | 11.4%
CSc1nnc2c(n1)OC(C(=O)c1ccccc1)Nc1ccccc1-2 (configuration not stated) | 13.5%
CC(C)(C)NC(=O)c1cccc(C(=O)Nc2cccc(O)c2)c1 | -3.2%
O=C(Cc1ccc(Br)cc1)Nc1cc([N+](=O)[O-])ccc1Cl | 4.4%
Cc1cc(/C=C2\C(=O)NC(=O)N(C)C2=O)c(C)n1-c1ccc(N(C)C)cc1 | 124%
O=C(O)c1cccc2c1NC(c1ccc(Cl)cc1)C1CC=CC21 (configuration not stated) | 148%
CC(=O)NC1=NC(=O)/C(=C/c2cc(Cl)ccc2OCc2c(F)cccc2Cl)S1 | 112%
COc1cc(CN2CCN(Cc3ccccn3)CC2)cc(OC)c1OC | -5.1%
O=c1oc2ccccc2cc1-c1nn(-c2ccccc2)cc1/C=N/O | 53%
COc1ccc(-c2nc(=S)c3c(n2Cc2ccccc2)CCCC3)cc1 | 10.1%
CC(NC(=O)c1ccccc1)C12CC3CC(CC(C3)C1)C2 (configuration not stated) | 39.3%
COc1ccc(-c2cc(C(F)(F)F)n3nc(C(N)=O)c(Cl)c3n2)cc1OC | 33.4%
CC(=O)OC1CC(C)(C)N([O])C(C)(C)C1 | 5.8%

SMILES | displacement
O=C1OC(c2cccc(F)c2)=N/C1=C\c1ccc(F)cc1 | -2.2%
CCCC1=NN2C(=N)/C(=C/c3ccc(-c4ccccc4C(=O)OC)o3)C(=O)N=C2S1 | -37%
Cc1ccc(-c2csc(NC(=O)C3C4CCC(C4)C3C(=O)O)n2)c(C)c1 (configuration not stated) | -0.1%
Cc1cc(N[C@@H]2O[C@@H](C)[C@H](O)[C@@H](O)[C@H]2O)c([N+](=O)[O-])cc1C | 6.5%
N#C/C(=C(/O)C(c1ccccc1)c1ccccc1)c1nc2ccccc2s1 | -3.6%
CN(C)c1ccc(-c2nc3cc(NC(=O)c4ccccc4Br)ccc3o2)cc1 | 1.6%
Cc1[nH]c2ccc(Br)cc2c1CC(=O)N/N=C/c1ccc(Cl)c(Cl)c1 | 5.1%
O=C(N/N=C/c1cccs1)C1CC(=O)N(c2ccc(Cl)cc2)C1 (configuration not stated) | -9.3%
O=C(NCCCc1ccccc1)C(F)(F)F | 85.1%
COc1ccc(/C=C2\SC(=Nc3ccc(O)cc3)NC2=O)cc1OC | -6.3%
COc1ccc(C)cc1NC(=O)COc1ccc(Cl)cc1C | -5.2%
O=C(/C=C/c1cccc(C(F)(F)F)c1)Nc1ccccc1[N+](=O)[O-] | 7%
Cc1ccc(-c2csc(/C(C#N)=C/c3sccc3C)n2)c(C)c1 | 69.3%
O=C(COc1ccc(C=C2C(=O)NC(=O)NC2=O)cc1)NCCc1ccccc1 | 82.5%
Oc1c(C=Nc2cccc3nsnc23)sc2ccccc12 | -12.3%
O=c1nc(/C=C/c2cccc3ccccc23)cc(C(F)(F)F)[nH]1 | 49.7%
CCOc1ccc(-c2cc(C(=O)NN)c3ccccc3n2)cc1 | -18%
CS(=O)(=O)N(CC(=O)Nc1ccc(Cl)cc1)c1ccc(Br)cc1 | 3.3%
O=c1oc2cc([N+](=O)[O-])ccc2nc1/C=C(\O)c1cccs1 | 94%
O=c1cc(C(F)(F)C(F)(F)F)c2cc3c4c(c2o1)CCCN4CCC3 | 66.7%
COc1ccc(-c2cc(=O)oc3cc(OC(C)=O)ccc23)cc1 | -5.1%
CCc1ccc(NC(=O)C(=O)NCc2ccccc2OC)cc1 | 6.8%

SMILES | displacement
COc1c(Cl)cc(Cl)cc1/C=C1\SC(NC(C)=O)=NC1=O | 74.7%
CC1=C(C(=O)OC(C)C)C(c2ccc(F)cc2)NC(=O)N1 (configuration not stated) | 6.9%
Cc1ccc(OCC(=O)N2CCCc3ccccc32)c(C)c1 | 6%
COc1ccc(N(CC(=O)NC(C)c2ccccc2)S(=O)(=O)c2ccc(C)cc2)c(OC)c1 (configuration not stated) | 2.3%
COc1cc(/C=C2/SC(=S)N(C)C2=O)cc(Br)c1OCCOc1ccccc1C | -2%
O=C(Nc1ccc2c(c1)OCO2)c1ccccc1[N+](=O)[O-] | -5.9%
C=CCn1c(C)nc2c(cnn2-c2ccccc2)c1=O | -0.7%
COC(=O)c1ccc(N2C(=O)c3cccc([N+](=O)[O-])c3C2=O)cc1 | -0.7%
Cn1c(-c2cc3ccc(O)c(CN4CCOCC4)c3oc2=O)nc2ccccc21 | 19.1%
COc1cc2nc(-c3ccc([N+](=O)[O-])c(C)c3)oc(=O)c2cc1OC | -11.4%
O=C(O/C(=C/c1nccn1Cc1ccc(Cl)cc1)c1ccccc1)c1ccccc1 | -1.2%
Nc1nc(SCc2ccc(Cl)cc2)nc2sc3c(c12)CCN(Cc1ccccc1)C3 | 16.8%
Cc1c(Cl)cccc1N1C(=O)c2ccccc2C1=O | 7.1%
O=C(COc1ccccc1Cl)N1CCN(c2ccc([N+](=O)[O-])cc2)CC1 | -3.3%
O=c1[nH]c(-c2ccc(-c3ccc(F)cc3)o2)nc2sc3c(c12)CCCC3 | -13.3%
Cc1ccc(CNC(=O)c2ccc([N+](=O)[O-])cc2Cl)cc1 | 0.9%
COc1ccc(/C=C/C(=O)NCCc2c[nH]c3ccccc23)cc1OC | -5%
CCOc1ccc(/C=C2\C(=O)NC(=O)N(c3ccccc3C)C2=O)cc1Cl | 0.3%
O=C(/C=C/c1ccc([N+](=O)[O-])cc1)Nc1ccc(F)cc1 | -2.7%
